Screen size: about 330,000 compounds; about 4,900 (1.5%) were called active. The sample holds actives, similar compounds and a random draw of the others, so the mix is not that of the screen. A number with no mark means an inactive call.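 How the source made its calls: active means inhibition above about 50% at the single test dose (limit read from the data); inactive means the rest.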

The assay deals with Sentrin-specific protease 7 (Homo sapiens) (UniProt Q9BQF6). Put plainly: blockers of human SENP7 peptidase activity – biochemical, luminescence, uHTS, primary screen (AID 434973).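 Further: plate controls were DMSO with enzyme for no effect and no enzyme buffer wells for full effect.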 As to conditions: recombinant SENP7, Z-RLRGG-aminoluciferin luminescence, 40 min; at 5 µM; stronger effect = higher value.
Regarding `COc1ccc(CC(=O)N2N=C(C)CC2(O)C(F)(F)F)cc1` (stereo unspecified), the inhibition is -2.12%.

`Cc1ccc(CCCOC(=O)C[N+]2(C)CCCC2)cc1`: the inhibition was 8.46%.

As for `O=C(Nc1ccccc1)c1ccc2c(c1)OCCCO2`, the inhibition is 90.7% (active).

On to `CC12C(=O)N(c3ccccc3)C(=O)C1C(c1ccccc1)N1CCCN12` (stereo unspecified), for which the inhibition is -4.08%.

Regarding `CCOC(=O)c1c(N)sc2c1CCCC2=O`, the inhibition is -8.61%.

As for `COc1ccc(-c2[nH]nc(-c3ccccc3)c2-c2nc3ccccc3[nH]2)cc1`, the inhibition was 1.53%.

Take `O=C(Nc1nc2ccccc2s1)c1ccc2c(c1)OCO2`: the inhibition was 97.1% (active).

For the molecule `COc1ccc(CNC(=O)COC(=O)c2c(C)nn(-c3ccccc3)c2C)cc1OC`, the inhibition was 4.03%.

`Cc1[nH]n(-c2ccccc2)c(=O)c1N=Nc1ccccc1C(=O)N1CCCCC1`: the inhibition is 0.644%.

For `O=C(Oc1ccccc1)Oc1ccc2c(c1)oc(=O)c1ccccc12`, the inhibition was 11.6%.

With `Cc1ccc(S(=O)(=O)/N=S(\C)C(C)C)cc1` (stereo unspecified), the inhibition is -7.18%.

Regarding `COc1cc(Cl)cc(C2NC(=O)NC(C)=C2C(=O)NCc2ccccc2)c1O` (stereo unspecified), the inhibition is -4.23%.

With `O=C(NC(=S)N1CCN(Cc2ccccc2)CC1)c1ccccc1`, the inhibition was 2.02%.

For the molecule `CC(C)C(=O)NCc1cc(-c2ccc(Cl)cc2)no1`, the inhibition was 5.4%.

On to `CCOc1ccc(NC(=O)CN(C)C(=O)c2cccc(S(=O)(=O)N3CCCC3)c2)cc1OCC`, for which the inhibition was -6.73%.

As to `O=C(NCCC1=CCCCC1)C1CCN(Cc2cnn(-c3ccccc3)c2-n2cccc2)CC1`, the inhibition is -3.45%.

As to `CCC(=O)Nc1ccc(C(=O)Nc2cccc(OC)c2)cc1`, the inhibition was 56.2% (active).

`CSC1=N/C(=C\C=C\c2cccs2)C(=O)S1`: the inhibition was 43.7%.

Turning to `COc1ccc(C(=O)Nc2ccccc2C(=O)N/N=C/c2ccc(O)c(OC)c2)cc1`, the inhibition is 101% (active).

Turning to `O=C(NNc1ccccc1Cl)C(O)(c1cccc(C(F)(F)F)c1)c1cccc(C(F)(F)F)c1`, the inhibition was 1.97%.

Consider `CCCCCc1ccc(-c2ccc(C(=O)O)cc2)nc1`, for which the inhibition is 92.8% (active).

Consider `O=C(CN1C(=O)NC2(CCCCC2)C1=O)N1CCN(C(=O)c2cccs2)CC1`, for which the inhibition was -1.61%.

For the molecule `Cc1ccc(S(=O)(=O)NCC(=O)N(CC(=O)NC(C)(C)C)Cc2cccs2)cc1`, the inhibition is 0.604%.

Take `Cc1ccn2cc(-c3nonc3C)cc2c1`: the inhibition was 4.32%.

With `CSc1nnc2ccc(-c3ccc(C)cc3)nn12`, the inhibition was -16.3%.

For the molecule `CCn1cc(C(=O)NCCCN2CCCCCC2)c(=O)c2cc(S(=O)(=O)N3CCc4ccccc4C3)ccc21`, the inhibition is 7.21%.

As to `COC(=O)Cc1csc(/N=C/c2c(O)n(-c3cccc(C(F)(F)F)c3)c(=O)c3ccccc23)n1`, the inhibition is -1.46%.

On to `C=CCSc1nnc(NC(=O)c2ccc(NC(C)=O)cc2)s1`, for which the inhibition was 4.95%.

For the molecule `O=C(O)c1cccc(N=NN2CCCCCC2)c1`, the inhibition is 77.8% (active).

In the case of `CN(CC(=O)Nc1ccc(Cl)cc1)CC(=O)Nc1cccc2ccccc12`, the inhibition is -3.2%.

As to `CCN(CC)CCCNC(=O)COc1ccc2oc3c(c2c1)CCCC3`, the inhibition is 3.16%.

Take `COc1ccccc1N(CC(=O)Nc1ccccc1C(=O)N1CCCC1)S(C)(=O)=O`: the inhibition is 5.42%.

As for `CCCCN(C(=O)C1=NN(c2cc(C)ccc2C)C(=O)CC1)c1c(N)n(CCC)c(=O)[nH]c1=O`, the inhibition was 1.8%.

In the case of `CC1=C(C)CC(C(=O)NC(C)CCc2ccccc2)C(C(=O)O)C1` (stereo unspecified), the inhibition is 4.76%.

As to `O=c1c2c(nc3cc(-c4cccc(Cl)c4)[nH]n13)CCCC2`, the inhibition was 66.7% (active).

As to `Cc1n[nH]c(=O)c2c(NC(=O)CSc3cc(Cl)ccc3Cl)oc(C)c12`, the inhibition was -0.542%.

As to `CCCCN=C(N)/C(C(=O)OCC)=C(\O)c1ccc(OC)cc1`, the inhibition is 13.1%.

Consider `CSCCC(NC(=O)C1CCC(C)CC1)C(=O)NCc1ccco1` (stereo unspecified), for which the inhibition is 0.735%.

In the case of `Cc1cccc(/C(N)=N/OC(=O)c2ccccc2Cl)c1`, the inhibition is 98.2% (active).

On to `CCC1C(=O)c2ccccc2N(C)C1=O` (stereo unspecified), for which the inhibition was -6.31%.

As to `Cc1ccc(C)c(C(=O)N2CCC(n3nccc3NC(=O)C3CC3)CC2)c1`, the inhibition is 0.772%.

Regarding `Cc1ccc(N/C=C/C(=O)c2ccccc2)cc1C`, the inhibition is 91.8% (active).

Regarding `CCCn1c(=O)c2c(C(F)(F)F)cc(-c3cccs3)nc2n(CCC)c1=O`, the inhibition is 3.7%.

On to `COc1ccc(S(=O)(=O)N2CCOC2CNC(=O)C(=O)NCc2ccc(F)cc2)cc1` (stereo unspecified), for which the inhibition was 2.2%.

For the molecule `O=C(Nc1nc2ccc([N+](=O)[O-])cc2s1)c1ccncc1`, the inhibition was 85.8% (active).

Regarding `O=C1Nc2cc(C(=O)N3CCN(c4ccc(F)cc4)CC3)ccc2NC1CSCc1cccc(F)c1` (stereo unspecified), the inhibition is 8.91%.

Regarding `Cn1c(COc2ccc(Cl)cc2)nc2ccccc2c1=O`, the inhibition is -3.98%.

Consider `COc1cccc(C(=O)Nc2nc3ccc(S(C)(=O)=O)cc3s2)c1`, for which the inhibition was 91.1% (active).

For the molecule `Cc1ccc2nc(-c3ccc(Br)cc3)cn2c1`, the inhibition was 89.3% (active).

For the molecule `COc1ccc(-c2csc(Nc3ccccn3)n2)cc1`, the inhibition was 86.2% (active).

With `O=C(Nc1cc2ccccc2oc1=O)C1CCCCC1`, the inhibition was 0.223%.

Consider `COc1ccc(-n2cnnc2SCC(=O)Nc2cccc([N+](=O)[O-])c2)cc1`, for which the inhibition was -4.85%.

Turning to `Nc1ccc(-c2nnc(-c3ccccc3)o2)cc1`, the inhibition is 49.9%.

`O=C(Nc1ccc(NC(=O)c2ccc3c(c2)OCO3)cc1)c1cccc(Cl)c1`: the inhibition was 1.85%.

Regarding `CC(C)CCN1NC2(CCC(C)CC2)NC1=S` (stereo unspecified), the inhibition is -7.22%.

In the case of `CCN(CC)C(=O)CSc1ncnc2c1cnn2-c1ccccc1`, the inhibition is 2.6%.

In the case of `Cc1ncc(CO)c(/C=N/NC(=O)c2cccc(S(=O)(=O)N3CCCC3)c2)c1O`, the inhibition was -7.56%.

For `O=C(Nc1cc(=O)[nH]c2ncnn12)c1ccccc1Cl`, the inhibition was 10.9%.

On to `CN(C)CCCN(C(=O)c1ccc(S(=O)(=O)N2CCCCCC2)cc1)c1nc2cc3c(cc2s1)OCCO3`, for which the inhibition is 4.88%.

For `COCC1CCN(C(=O)C2CCC(=O)N(Cc3cccc(C(F)(F)F)c3)C2)CC1` (stereo unspecified), the inhibition was 9.9%.

For the molecule `CC(OC(=O)c1ccc2ccccc2n1)C(=O)c1ccccc1` (stereo unspecified), the inhibition is 55.8% (active).

With `O=S(=O)(NCc1ccccc1Br)c1ccccc1Br`, the inhibition was 2.03%.

In the case of `COc1ccccc1NC(=O)c1ccc2nc(N3C(=O)CCC3=O)sc2c1`, the inhibition is -10.2%.

Take `COc1ccc(CCNC(=O)C(=O)NCC2CCNCC2)cc1OC`: the inhibition is 2.84%.

Take `OC(CNC1CCCC1)COc1ccc(F)cc1` (stereo unspecified): the inhibition is 7.04%.

Regarding `Cc1ccc(S(=O)(=O)Nc2nc3ccccc3nc2N2CCc3ccccc3C2)cc1`, the inhibition was 86.2% (active).

`CCOC(=O)c1cnc2[nH]c3ccccc3n2c1=O`: the inhibition was 83.7% (active).

On to `O=C1C=C(c2ccnc3cc(Cl)ccc23)C[C@@H](c2ccc3c(c2)OCO3)C1`, for which the inhibition is 2.03%.

Consider `Cc1[nH]n(C(N)=S)c(=O)c1N=Nc1ccc(Cl)cc1Cl`, for which the inhibition is 51.8% (active).

In the case of `CC(=O)Nc1ccc(S(=O)(=O)N2CCN(S(=O)(=O)c3cccs3)CC2)cc1`, the inhibition is -14%.

With `O=[N+]([O-])c1ccc2c(c1)Nc1nc3ccccc3nc1N2`, the inhibition was -3.53%.

Consider `O=C(N/N=C/c1ccc2c(c1)OCO2)C(=O)N1CCCC1`, for which the inhibition was 4%.

For `CCCc1cc(=O)oc2c(C)c(OCC(=O)NCc3ccccn3)ccc12`, the inhibition is 12.3%.

Turning to `Cc1ccc(CN2CCN(/N=C/c3cccnc3)CC2)c(C)c1`, the inhibition was 4.31%.

Regarding `CC(=O)NC1C(Oc2ccc(C=O)cc2)OC(COC(C)=O)C(OC(C)=O)C1OC(C)=O` (stereo unspecified), the inhibition is 5.78%.

Turning to `COc1cc(/C=C(\C#N)c2nc3c(s2)CC(C)CC3)ccc1O` (stereo unspecified), the inhibition is 2.43%.

As to `COc1ccccc1CN(C)C(=O)c1cc2ccccc2o1`, the inhibition is 6.76%.

In the case of `O=C(NCCC(=O)N1O[C@@H]2C=C[C@H]1C2)OCC1c2ccccc2-c2ccccc21`, the inhibition was 3.86%.

`CCOc1ccc(C(O)Cc2nc3ccccc3n2C)cc1` (stereo unspecified): the inhibition is 3.12%.

For `O=C1c2ccccc2C(=O)N1CCC#Cc1ccc2cc(C3(O)CCCCC3)oc(=O)c2c1`, the inhibition is 2.91%.

For the molecule `COc1ccccc1-c1nc(C(F)(F)F)c(OC)o1`, the inhibition was -6.4%.

Consider `Cc1nn2cc(-c3ccc(Cl)cc3)cnc2c1Br`, for which the inhibition is 88.2% (active).

Regarding `CCOc1ccc(-n2cnnn2)cc1S(=O)(=O)N1CCC(C)CC1C` (stereo unspecified), the inhibition is 7.69%.

As to `Cc1sc(NC(=O)c2ccc3ncsc3c2)c(C(N)=O)c1C`, the inhibition was 77.9% (active).

Consider `CN(C)NC(=O)C(NC(=O)c1ccc(N)cc1)C12CC3CC(CC(C3)C1)C2` (stereo unspecified), for which the inhibition was -0.0401%.

For the molecule `O=C(c1cccc([N+](=O)[O-])c1)N1CCN(C(=O)c2ccco2)CC1`, the inhibition is 3.1%.

Turning to `COc1ccc(Br)cc1C(=O)NC(=S)Nc1cc(-c2nc3ccccc3[nH]2)ccc1C`, the inhibition was 2.43%.

In the case of `CN(Cc1c(F)cccc1Cl)C(=O)CNC(=O)c1ccc2c(c1)OCO2`, the inhibition was -9.22%.

Consider `CCN(CC)CCn1c2c(c(SCC(=O)Nc3nc4ccccc4s3)nc1=O)CCCC2`, for which the inhibition is 4.47%.

With `Cc1noc(C)c1COc1ccc2ccc(=O)oc2c1`, the inhibition is -8.22%.

For `O=C(COC(=O)c1cccnc1Cl)NC(=O)NC1CCCCC1`, the inhibition is -2.4%.

For the molecule `Cc1ccc(NC(=O)Nc2nnc(-c3ccncc3)s2)cc1`, the inhibition is -3.06%.

On to `COc1ccc(N(C(=O)c2snc(C(N)=O)c2N)C(C(=O)NC2CCCC2)c2ccco2)cc1OC` (stereo unspecified), for which the inhibition was -9.37%.

Turning to `COC(=O)c1cc(NC(=O)CN2CCN(C(C)=O)CC2)cc(C(=O)OC)c1`, the inhibition was 11.3%.

As for `CC(=O)Nc1ccc(S(=O)(=O)N2CCC(C(=O)N[C@@H](Cc3ccccc3)C(=O)O)CC2)cc1`, the inhibition was -6.11%.

`COc1ccc(N(CC(=O)NC2CCCCC2)C(=O)CNC(=O)c2ccco2)c(OC)c1`: the inhibition is 6.97%.

Regarding `Cn1c(NC(=O)c2ccccc2)nc2ccccc21`, the inhibition is 77.2% (active).

Take `COc1ccc2cc(C(=O)C3CCCN(C(=O)c4sc(C)nc4C)C3)ccc2c1` (stereo unspecified): the inhibition was -3.44%.

For the molecule `C=CCOc1ccc(/C=C/C(=O)OCC(=O)NC(C)c2ccc(F)cc2)cc1` (stereo unspecified), the inhibition is -12.8%.

As to `CCOC(=O)N1CCC(NC(=O)c2cnn3ccccc23)CC1`, the inhibition is -0.379%.

Regarding `COc1cc(NC(=O)CCS(=O)(=O)c2ccc3c(c2)oc(=O)n3C)cc(OC)c1`, the inhibition is 1.53%.
